Screens deposited in PubChem BioAssay by several laboratories.
EWS-Fli block: EWS/Fli-driven NR0B1 reporter inhibitors, primary screen, A673 cells, NR0B1 luciferase, luminescence, MLPCN library; viability-normalised; inhibition, % at 12.6 µM; 350,000 compounds, 0.67% hits; AID 651661, 2012;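 active means mean inhibition of at least 50% after viability correction, with every replicate also passing that limit; inconclusive means mean reaches 50% but only one of two replicates passes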;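 further: firefly luciferase signal divided by Alamar Blue viability fluorescence both relative to DMSO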
EBV LMP1 NFkB: EBV LMP1-driven NF-kappaB luciferase reporter inhibitors, primary screen, cell-based, luminescence, single point; LMP1-induced NF-kappaB luciferase reporter cells; AID 504558, 2011; 350,000 compounds, 0.69% hits; inhibition, % at 12.5 µM; in the data active means inhibition above about 41%; inconclusive means no clear call, values can overlap the other calls;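 further: 0% = neutral control wells and 100% = reference inhibitor control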
TWEAK Fn14 block: inhibitors of TWEAK-Fn14 signaling, primary screen, luciferase reporter cells, uHTS. 360,000 compounds, 2% hits. inhibition, % at 10 µM. AID 1159606, 2016. TWEAK-stimulated Fn14 reporter cells, luciferase luminescence, 8 h; in the data active means inhibition above about 50%
TROY signal inh: inhibitors of TROY-driven NF-kB signaling, primary screen, Q293 LMP1-TROYcd cells, NF-kB luciferase, uHTS; Q293 LMP1-TROYcd NF-kB luciferase reporter, 4 h; inhibition, % at 10 µM; 360,000 compounds, 0.98% hits;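 active means compounds whose plate-normalised and pattern-corrected inhibition of the luciferase reporter signal at the single screening dose is 50% or more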
PAX8 inh HTS: inhibitors of PAX8-driven TPO luciferase reporter, primary screen, RMG-I cells, single concentration; SteadyGlo, 24 h; inhibition, % at 12.6 µM; 360,000 compounds, 1.2% hits; AID 652154, 2013;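 active means mean replicate inhibition at least 60% with every replicate also reaching 60%; inconclusive means only one of the two criteria is met; inactive means mean below 60% and not all replicates reaching 60%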;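 further: luciferase light reporting Pax8 driven TPO promoter activity; plate controls were median of neutral control wells for no effect and mitoxantrone controls for full effect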
LGR2 inh: inhibitors of bursicon-induced LGR2 CRE-luciferase signal, primary screen, cell-based, HEK293, CRE-luciferase reporter, bursicon stimulation; AID 720647, 2013; inhibition, % at 9.99 µM; bursicon-stimulated, 4 h; Drosophila bursicon receptor LGR2 (rickets); 380,000 compounds, 0.35% hits;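 active means drop in luminescence signal, shown as inhibition above about 50% in the replicate tests, limit read from the data, passing the limit was not always enough; inconclusive means probably only some replicates passing the limit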;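 further: agonist challenge used bursicon conditioned medium at about half maximal strength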
* = called active by the depositor; ? = inconclusive; . = no result shown. The list is not random: actives were taken first. Their share in the collection is about 3.2%.

SMILES	EWS-Fli block	EBV LMP1 NFkB	TWEAK Fn14 block	TROY signal inh	PAX8 inh HTS	LGR2 inh
CCOC(=O)c1nnn(-c2nc(N3CCCC3)nc(N3CCCC3)n2)c1-c1ccccc1	.	15	38	4	2	.
C[C@@H]1CCCCO[C@@H](CN(C)C)[C@H](C)CN([C@H](C)CO)C(=O)c2cc(NC(=O)Nc3ccc(F)cc3)ccc2O1	4	.	.	.	2	13
CCOC(=O)c1cccc(NC(=O)c2cc3ccccc3o2)c1	84*	-12	-34	-28	-79	-15
C[C@H]1CN([C@@H](C)CO)C(=O)c2cccc(NC(=O)NC3CCCCC3)c2O[C@@H]1CN(C)Cc1ccccc1	3	.	.	.	4	13
Cc1ccc(Oc2cc([N+](=O)[O-])cc3c2C(=O)Nc2ccccc2O3)cc1	.	10	56*	6	15	-5
C[C@@H]1CN([C@@H](C)CO)C(=O)c2cccc(NC(=O)C3CCOCC3)c2O[C@@H]1CN(C)C(=O)Nc1cccc2ccccc12	-13	.	.	.	-2	-4
Oc1c(N=Nc2ccc(F)cc2)ccc2ccccc12	4	-45	54*	38	-41	7
O=C(NNc1nc2ccccc2s1)Nc1ccc(Cl)c(Cl)c1	3	-3	52*	82*	64*	18
CS(=O)(=O)c1ccc(C(=O)OCC(=O)NC23CC4CC(CC(C4)C2)C3)cc1[N+](=O)[O-]	.	-6	102*	73*	53	-3
CN(C)CCn1c2ccccc2c2nc3ccc([N+](=O)[O-])cc3cc21	-20	.	-71	-116	76*	-6
COc1ccc(NC(=O)Nc2ccc3c(c2)C(=O)N([C@@H](C)CO)C[C@@H](C)[C@H](CN(C)Cc2ccc(C(F)(F)F)cc2)OCCCC[C@H](C)O3)cc1	8	.	.	.	49	.
CCOc1ccc(N=C(NN)c2ccc3ccccc3n2)cc1	.	26	94*	87*	-26	?
C[C@@H]1CCCCO[C@@H](CN(C)Cc2ccc(C(F)(F)F)cc2)[C@H](C)CN([C@@H](C)CO)C(=O)c2cc(NS(=O)(=O)c3cccs3)ccc2O1	12	.	.	.	?	10
CCS(=O)(=O)c1nnnn1-c1ccccc1S(C)(=O)=O	18	51*	27	1	.	23
CC(C)CNc1ncnc2c1ncn2[C@H]1CN(Cc2ccco2)C[C@@H](CO)O1	-10	.	-4	-1	84*	-7
Cc1ccc(S(=O)(=O)N[C@@H]2CC[C@H](CC(=O)N3CCc4ccccc4C3)O[C@H]2CO)cc1	3	.	.	.	9	-7
COc1ccc(C(=O)O/N=C(\N)c2ccccn2)c(OC)c1	25	38	88*	73*	-5	82*
O=C(N/N=C1/CCc2ccccc21)C1CC1	-44	-10	-2	-13	5	4
CC(=O)NC(Nc1c(C)n(C)n(-c2ccccc2)c1=O)C(Cl)(Cl)Cl (stereo not given)	-6	-7	-1	63*	14	1
O=c1[nH]c(NC2CCN(S(=O)(=O)c3ccccc3C(F)(F)F)CC2)nc2c1CCCC2	15	53*	32	36	19	10
CCc1nc(N)nc(N)c1-c1ccc(NCCN)c([N+](=O)[O-])c1	45	4	3	-3	-5	-15
O=C(N/N=C\c1cc(Br)cs1)c1ccncc1	-4	-3	-9	-29	0	-4
CC(C)=CCCC(C)N(C=O)C(C)CCC=C(C)C (stereo not given)	.	-10	53*	50*	.	.
COc1ccccc1NC(=O)COC(=O)c1cc2ccccc2cc1O	5	3	-32	-4	17	-7
c1ccc(CNc2ncnc3c2cnn3-c2ccccc2)cc1	.	6	23	-51	.	.
SMILES	EWS-Fli block	EBV LMP1 NFkB	TWEAK Fn14 block	TROY signal inh	PAX8 inh HTS	LGR2 inh
O=C(C[C@@H]1C=C[C@@H](NC(=O)Nc2ccc(C(F)(F)F)cc2)[C@@H](CO)O1)NCc1cc(F)cc(F)c1	-4	.	.	.	20	-26
N#Cc1c(N)n(CCOC(=O)c2cccc([N+](=O)[O-])c2)c2nc3ccccc3nc12	.	0	-7	23	20	.
CC(=O)N1CCC(C(=O)Nc2ccccc2)(N(Cc2ccccc2)C(=O)c2cccnc2)CC1	.	-22	6	51*	.	.
Cc1cccc(NC(=O)Nc2ccc(Oc3c(F)c(F)c(F)c(F)c3F)cc2)c1	30	-32	-5	-1	.	6
CCCC(=O)NC(c1ccccc1OC)c1ccc2cccnc2c1O (stereo not given)	.	71*	20	7	.	.
O=C(N1CCOCC1)N1CCN(S(=O)(=O)c2ccc(Cl)cc2)C1	-1	44*	17	3	2	10
C=CCN1C(=O)[C@]2(O[C@H](CCO)[C@@H]([Si](C)(C)c3ccc(OC)cc3)[C@@H]2C)c2cc(I)ccc21	30	.	.	.	105*	.
COCC(=O)Nc1ccc2c(c1)OC[C@H](C)N(C(=O)NC(C)C)C[C@@H](C)[C@H](OC)CN(C)C2=O	2	.	.	.	-11	15
O=C(CCN1C(=O)/C(=C/c2ccccc2Cl)SC1=S)Nc1cccnc1	5	-6	-8	57*	-21	-1
O=C1C=C(Nc2ccc(F)cc2)c2ccccc2C1=O	-52	-8	47	32	-82	-42
Cc1ccc(NC(=O)c2ccccc2NS(=O)(=O)c2ccc(Cl)s2)cc1S(=O)(=O)N1CCOCC1	-9	-2	78*	52*	49	?
Cc1noc(C)c1NC(=O)N(C)C[C@@H]1Oc2ccc(NC(=O)CCCCCC(=O)Nc3ccccc3N)cc2C(=O)N([C@@H](C)CO)C[C@@H]1C	-14	.	.	.	.	6
CO[C@H]1CC[C@@H]2CCOc3c(C#N)cccc3C(=O)N(C)C[C@H](C)C(=O)N(C)C[C@@H]1O2	-1	.	.	.	10	-13
COCC#Cc1cnc2c(c1)C(=O)N([C@H](C)CO)C[C@H](C)[C@H](CN(C)C(=O)Nc1ccccc1F)O2	-20	.	.	.	.	13
CC(C)NC(=O)N(C)C[C@@H]1Oc2ccc(NC(=O)Nc3ccc(F)cc3)cc2CC(=O)N([C@H](C)CO)C[C@@H]1C	-4	.	.	.	-22	13
Cc1ccc(/C=C2\SC(=S)N(Cc3ccccc3)C2=O)o1	.	3	16	3	.	.
CCOC(=O)c1ccc(NC(=S)P(=O)(c2ccccc2)c2ccccc2)cc1	11	19	71*	-13	-24	9
O=C(Cc1ccccn1)N[C@H]1CC[C@@H](CC(=O)N2CCCCC2)O[C@H]1CO	3	.	.	.	-6	8
CC1CC(C)CN(C(=O)/C=C/c2ccc([N+](=O)[O-])s2)C1 (stereo not given)	25	-96	35	13	68*	25
COc1ccc(S(=O)(=O)Nc2ccc3c(c2)C(=O)N([C@@H](C)CO)C[C@H](C)[C@@H](CN(C)Cc2ccccc2)OCCCC[C@H](C)O3)cc1	17	.	.	.	2	-5
